From PubChem BioAssay
The full list was thinned out, with hits kept by preference.
NS1 inh: blocks influenza NS1 protein function; Potency, µM (titrated, usually from 46.1 µM), without a hit: top-dose activity, positive = more growth; 0.4% of 270,000 active; also: potency is read from the fitted curve at half-maximal effect; actives are rising curves; nearly all actives have a fitted effect of over 50% in size
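Read-out: OD600 growth recovery of NS1-expressing budding yeast. Cells grown overnight at 30C in -URA glucose medium, washed, resuspended and diluted 1:100 in 2% galactose assay medium, pH 6.0. Same strain lacking NS1 served as positive control.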
TbPYK inhibitor: blocks Trypanosoma brucei pyruvate kinase; TbPYK enzyme, Kinase-Glo Plus ATP luminescence, 45 min; Potency, µM (titrated, usually from 76.8 µM), for the others: at the top dose activity, negative = inhibition, most hits filed as inhibitors; 0.12% of 410,000 active; Q57TT1; AID 624173; active = well fitted curve in the direction sought with a large enough effect; inconclusive = small, poorly fitted or top-dose-only effect, or another doubt; inactive = no such curve, though single readings can be large; an effect the other way counts as inactive or inconclusive; also: potency is read from the fitted curve at half-maximal effect; % is scaled to controls: 0 for no effect and ±100 for the full control effect; nearly all actives have a fitted effect of over 50% in size
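Luminescence from Kinase-Glo Plus, added after a 45-minute room-temperature reaction, served as the end-point read-out. The enzyme and substrate were preincubated with compound before ADP (130 uM final) initiated turnover. Concentration-effect curves came from normalized qHTS data.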
SARS PLpro yeast: inhibitors of SARS-CoV papain-like protease in yeast. Potency, µM (series often up to 32.9 µM), without a hit: at the top dose activity, positive = growth rescue, most hits filed as activators. S. cerevisiae expressing SARS-CoV PLpro, growth rescue. 0.19% of 330,000 active; also: potency is read from the fitted curve at half-maximal effect; 0% is about no effect; nearly all actives have a fitted effect of over 55% in size
Cycloheximide cs: counter-screen hit for Shiga toxin inhibitors, cycloheximide | cell reporter, cycloheximide protein synthesis inhibition counterscreen | max response, % | 12% of 300,000 active; in the data active = max response mostly above about 13%, no sharp cut-off; inactive = mostly below about 14%; also: read at 38.3 µM for the half of the compounds with a filed dose; 0% is about no effect
Shiga inhibitor: Shiga toxin inhibition. Vero cells, Shiga toxin protein synthesis inhibition reporter. AID 2315. 9.2% of 290,000 active. inhibition, % at 38.7 µM; in the data active = inhibition mostly above about 28%, no sharp cut-off; inactive = mostly below about 43%; also: 0% is about no effect
LmPK inhibitor: inhibitors of Leishmania mexicana pyruvate kinase; Potency, µM (top dose mostly 57.5 µM), for inactives: top-dose activity change, negative = inhibition, hits mostly inhibitors; AID 1721; 0.37% of 290,000 active; purified LmPK, Kinase-Glo ATP luminescence, 1 h; active = well fitted curve in the direction sought with a large enough effect; inconclusive = small, poorly fitted or top-dose-only effect, or another doubt; inactive = no such curve, though single readings can be large; an effect the other way counts as inactive or inconclusive; also: potency is read from the fitted curve at half-maximal effect; % is scaled to controls: 0 for no effect and ±100 for the full control effect
Target sequence (Q27686 whole entry, looked up): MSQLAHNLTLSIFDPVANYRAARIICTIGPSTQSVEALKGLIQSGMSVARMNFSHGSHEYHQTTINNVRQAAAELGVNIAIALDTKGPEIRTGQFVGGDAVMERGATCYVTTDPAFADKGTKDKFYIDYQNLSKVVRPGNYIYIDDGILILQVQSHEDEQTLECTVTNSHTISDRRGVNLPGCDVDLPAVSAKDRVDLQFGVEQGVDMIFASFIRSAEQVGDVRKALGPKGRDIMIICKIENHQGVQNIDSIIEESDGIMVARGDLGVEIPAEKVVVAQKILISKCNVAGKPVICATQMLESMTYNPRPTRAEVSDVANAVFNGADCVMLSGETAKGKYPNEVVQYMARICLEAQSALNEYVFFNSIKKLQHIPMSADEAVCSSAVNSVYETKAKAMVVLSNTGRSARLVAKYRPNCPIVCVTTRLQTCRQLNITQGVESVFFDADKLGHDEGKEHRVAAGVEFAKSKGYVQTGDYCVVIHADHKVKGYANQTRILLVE
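ATP generated from ADP (0.1 mM) and PEP (0.5 mM) by 0.1 nM LmPK over 1 h at room temperature (pH 7.2 imidazole buffer) was detected by coupled luciferase luminescence. Values were normalized to uninhibited and no-enzyme wells.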
An asterisk follows results filed as active; ? = inconclusive; nt = no result shown; + = active, no number. Unless noted, calls follow the shape of the full dose curve.

SMILES	NS1 inh	TbPYK inhibitor	SARS PLpro yeast	Cycloheximide cs	Shiga inhibitor	LmPK inhibitor
CC(C)(C)c1ccc(C(=O)NC(=S)Nn2cnnc2)cc1	17.9%	-8.1%	-12.9%	18.5*	120.4*	-4.5%
CC(C)(C)c1ccc(C(=O)N2CCN(c3ccc(N4CCOCC4)nn3)CC2)cc1	nt	-12.9%	-0.9%	nt	nt	nt
Cc1ccc2nc(COc3cccc(NC(=O)COc4ccc(F)cc4)c3)cc(=O)n2c1	nt	-1.4%	nt	nt	nt	nt
COn1c(SCc2cccnc2)nc2ccccc2c1=O	-15.5%	3.2%	-6.0%	-2.0	-13.9	-4.4%
CCOc1ccc(NC(=O)CN(C)C(=O)C(C)N2C(=O)c3ccccc3C2=O)cc1OCC (centres undefined)	nt	1.8%	-1.0%	nt	nt	nt
COc1ccc([C@H]2CN(CCc3ccccc3)C(=O)[C@@H]2CC(=O)Nc2ccccc2)cc1	nt	0.9%	nt	nt	nt	nt
C/C(CCC1CC(C)OC1=O)=N/Nc1nc(-c2ccccc2)cs1 (centres undefined)	9.3%	-0.1%	-0.7%	21.8*	44.1*	1.0%
N#Cc1ccc(C(=O)N2CCCCC2c2cc(C(=O)NCc3ccccc3)no2)cc1 (centres undefined)	nt	-2.3%	nt	nt	nt	nt
Cc1noc(-c2ccc(Cl)cc2)c1C(=O)O/N=C(\N)c1ccc(C(C)(C)C)cc1	-123.1%	-4.8%	-17.4%	-3.3	15.1	-1.1%
O=c1c2ccccc2nc(Cc2ccccc2)n1-c1ccccc1	-4.3%	0.9%	0.5%	19.2*	18.4	-5.5%
COc1ccc(S(=O)(=O)c2c(Nc3ccc(C)cc3C)sc(C(=O)c3ccc(F)cc3)c2N)cc1	nt	9.3%	nt	nt	nt	nt
COc1ccc(N(C)S(=O)(=O)c2cccc(C(=O)OCC(=O)N(C)c3ccccc3)c2)cc1	nt	2.2%	-14.5%	nt	nt	nt
Clc1cccc(Nc2nc(-c3ccncc3)nc3ccccc23)c1	-1.5%	0.0%	-0.5%	5.5	44.4	-1.3%
c1csc(CSc2nc3ccccc3s2)c1	-0.1%	-12.1%	-5.1%	33.7*	136.1*	-14.7%
O=C(CSc1nnc(-c2csc3c2CCCC3)o1)Nc1ccccc1	-2.0%	-6.8%	-6.6%	58.4*	55.1*	6.9%
Cc1ccc(COn2c(-c3ccc(Cl)cc3)nc3ccc([N+](=O)[O-])cc32)cc1	-144.5%	-4.3%	-2.3%	49.5*	105.4*	2.6%
COc1ccc(-c2csc(/N=C/N(C)C)n2)cc1OC	3.4%	-1.3%	0.1%	17.8*	42.3	0.7%
Cc1cc(/C=N\NC(=O)CC(=O)NC2CCCCC2)c(C)n1-c1ccc(Cl)cc1	3.7%	1.5%	3.3%	-1.6	-4.3	2.1%
c1ccc(-c2noc(-c3ccccc3-c3ccccc3)n2)cc1	-6.0%	3.0%	-26.0%	15.2	6.3	2.2%
CCOc1ccc(C(=O)/C=C/c2ccc(SC)cc2)cc1	-54.1%	-0.7%	-7.9%	19.2	2.2	-6.0%
Cc1cc(C)c(NC(=O)Nc2ccc3c(c2)OCO3)c(C)c1	11.7%	-1.7%	8.9%	37.2*	82.4*	3.9%
COc1cc2ccccc2cc1C(=O)Nc1ccc(Br)cn1	3.9%	1.3%	3.3%	25.0*	86.3	-4.8%
Cc1ccc(NC(=O)NCc2ccccn2)cc1Cl	-3.1%	-15.8%	-0.4%	24.6*	39.1*	-3.9%
CCOC(=O)C1CCCN(Cc2cc(=O)oc3cc(C)c(C)cc23)C1 (centres undefined)	nt	-0.2%	-4.4%	37.0*	28.2	1.2%
CCSc1nnc(-c2ccc(OC)cc2)o1	-16.9%	1.6%	-6.5%	56.1*	97.8*	-15.0%
SMILES	NS1 inh	TbPYK inhibitor	SARS PLpro yeast	Cycloheximide cs	Shiga inhibitor	LmPK inhibitor
COc1ccc(S(=O)(=O)N2CCc3ccccc32)cc1C(=O)NC1(C)CCS(=O)(=O)C1 (centres undefined)	nt	-2.6%	1.3%	nt	nt	nt
CCCCCn1c(NCc2ccccc2OC)nc2ccccc21	nt	2.3%	nt	nt	nt	nt
CC(C)(C)NC(=O)C(=O)NNC(=O)c1cccc(Br)c1	nt	-3.0%	-0.8%	17.3*	47.3*	8.0%
COc1cccc(C2=NN(C(=O)c3ccco3)C(O)(C(F)(F)F)C2)c1 (centres undefined)	1.7%	5.5%	-1.8%	22.1	4.4	1.1%
O=C(O)CN1C(=O)C=CC1=O	nt	-19.7%	nt	nt	nt	nt
CCS(=O)(=O)c1cc([N+](=O)[O-])c(Sc2ccccc2NC(C)=O)s1	3.2%	-33.3%	2.7%	14.4*	33.1	6.8%
COc1ccc(N2CCN(C(=O)CNC(=O)c3nn(-c4ccc(OC)cc4)c(=O)c4ccccc34)CC2)cc1	-10.8%	3.6%	0.9%	-3.4	-2.3	9.4%
COC(=O)c1c(NC(=O)c2ccc([N+](=O)[O-])o2)sc2c1CCN(C(C)C)C2	-106.6%	-5.6%	-11.7%	23.1*	15.4	0.3%
Fc1ccccc1NC(=S)NCCc1ccc(Cl)cc1	-67.9%	-3.3%	-0.4%	53.5*	73.9*	0.0%
CCOC(=O)c1ccc(CN(Cc2ccccc2C)S(=O)(=O)c2ccc(F)c(C(=O)Nc3cccc(OC)c3)c2)cc1	nt	5.6%	nt	nt	nt	nt
CC1CCCCN1S(=O)(=O)c1ccc(C(=O)Nc2sccc2C(N)=O)cc1 (centres undefined)	-25.4%	0.4%	-39.2%	55.9*	60.1*	-2.0%
COc1cc(-c2nc(-c3ccc(NC(=O)c4ccc(Br)o4)cc3)no2)cc(OC)c1OC	-3.9%	0.9%	0.2%	36.3*	49.4	-13.1%
CCOc1ccc(/C=C/C(=O)NC2CCCCC2)cc1	-12.9%	-4.3%	-1.1%	17.8*	nt	10.4%
COc1ccccc1Nc1nc2ccccc2n1C	-9.6%	-11.5%	8.1%	30.5*	66.1*	?
CN(c1ccc(C(=O)NCCSCc2ccco2)cc1)S(C)(=O)=O	9.1%	-0.2%	9.3%	29.9*	41.5*	2.4%
CC(C=NNC(=O)C(=O)NN=CC(C)=Cc1ccccc1)=Cc1ccccc1	nt	-3.3%	nt	nt	nt	nt
O=S(=O)(c1ccccc1)N1CCN(Cc2ccccc2C(F)(F)F)CC1	-89.7%	9.4%	-5.6%	-4.7	-2.1	-14.0%
COc1ccccc1NC(=O)c1ccc2nsnc2c1	-6.9%	-4.6%	-1.6%	25.7*	106.7*	-11.7%
COc1cc(F)c(S(=O)(=O)Nc2c(C)n(C)n(-c3ccccc3)c2=O)cc1OC	nt	1.6%	nt	nt	nt	nt
COc1ccccc1/C=N/NC(=O)c1ccc(Br)cc1	nt	4.6%	-1.9%	25.9*	18.7	-1.3%
CSc1ncc(C(=O)NCc2cccc(Br)c2)c(-c2ccccc2)n1	nt	3.2%	nt	nt	nt	nt
CSCc1ccc(C(=O)NCc2ccc(C)cc2)cc1	-8.3%	-0.4%	-0.8%	21.0*	+	2.2%
NS(=O)(=O)c1ccc(-c2ccc(C=C3C(=O)NC(=O)NC3=O)o2)cc1	6.5%	10µM*	nt	1.0	-5.6	-14.3%
CN1C[C@@H]2[C@@H]3C(=O)N(Cc4ccccc4)C(=O)[C@@H]3[C@](Cc3ccccc3)(C1=O)N2C(=O)c1ccc(C(F)(F)F)cc1	nt	-3.6%	nt	nt	nt	nt
COc1ccc(-c2cc(C(F)(F)F)n3nc(C(=O)NCCN4CCOCC4)cc3n2)cc1	2.6%	1.0%	-1.5%	-1.4	-8.1	5.7%
Cc1ccc(CNC(=O)c2nnn(Cc3ccc(F)cc3)c2N)cc1	nt	2.6%	nt	nt	nt	nt
CC(=O)Nc1cccc(NC(=O)C(=O)NCC(c2ccco2)N2CCc3ccccc3C2)c1 (centres undefined)	nt	3.7%	3.1%	nt	nt	nt
O=[N+]([O-])c1cc(/C=N/O)ccc1N1CCCC1	nt	-4.2%	1.3%	12.7	-3.2	-0.4%
O=C(c1ccccc1)c1ccc(C(=O)N2CCN(c3ccccc3Cl)CC2)cc1	nt	1.5%	-3.3%	nt	nt	nt
